Bioassay records deposited in PubChem by National Center for Advancing Translational Sciences (NCATS).
Pf growth 48h: P. falciparum growth inhibition at 48 hours (one generation); P. falciparum luciferase growth in erythrocytes, 48 h; Potency, µM (titrated, usually from 28.7 µM), actives largely listed as inhibitors; 5.9% of 310,000 active
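Luminescence readout; reporter = integrated firefly luciferase in P. falciparum. RBC culture at 2% hematocrit, 0.1% parasitemia final, 37 C/5% CO2; decreased signal taken as growth inhibition.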
HCMV inh: human cytomegalovirus inhibition; 4.5% of 410,000 active; HFF cells, HCMV-luciferase reporter, 72 h; active compounds read low; AID 1259415; activity change, negative = inhibition, % at 57.5 µM; in the data active = activity change below about -60%; inconclusive = no clear call, values can overlap the other calls; inactive = above about -39%
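Two-dose cell screen: HFF monolayers treated with compounds and infected with luciferase-expressing HCMV at 1 PFU/cell, 72 h at 37C, then lysed for luciferase measurement.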
Sm TGR block: inhibitors of Schistosoma mansoni thioredoxin glutathione reductase | Q962Y6 | purified TGR, DTNB reduction, TNB absorbance 405 nm | Potency, µM (titrated, usually from 114 µM), most hits filed as inhibitors | 3% of 360,000 active | AID 485364; note: nearly all actives have a fitted effect of over 60% in size
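First, TGR (20 nM dispensed) and NADPH were mixed with compound. Second, a 15 min room-temperature incubation followed. Third, further NADPH and then DTNB were added to start the reaction. Finally, TNB absorbance was monitored kinetically.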
SARS PLpro yeast: SARS-CoV PLP inhibition in yeast; 0.19% of 330,000 active; Potency, µM (highest dose often 32.9 µM), actives largely listed as activators; S. cerevisiae expressing SARS-CoV PLpro, growth rescue; calls by dose curve; note: nearly all actives have a fitted effect of over 55% in size
Pf growth 96h: P. falciparum growth inhibition at 96 hours; Potency, µM (doses to about 28.7 µM), actives largely listed as inhibitors; AID 504834; P. falciparum luciferase reporter growth, 96 h; 6.9% of 320,000 active
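Delayed-death screen, second-generation endpoint: infected erythrocytes, 2% hematocrit, 0.05% parasitemia final; 96 hours at 37 C, 5% CO2; luciferase detection reagent; luminescence decrease equals reduced growth.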
HCV inh: blocks hepatitis C virus | 3.4% of 340,000 active | Potency, µM (top dose mostly 41.8 µM), most hits filed as inhibitors | Huh7.5.1 HCVcc-Cre infection, luciferase reporter, 44 h | AID 651820
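HCVcc-Cre virus at an moi near 0.5 was added right after compound to cells cultured 4 h from seeding (1,000 cells/well). Luciferase activity was determined 44 h later, 15 min after substrate addition at RT.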
Of the large screens only hits and unclear results are named; the others gave an inactive call; ! = not confirmed by another sample. Most compounds without a hit are left out; they make up all but 15% or so of the library. Unless noted, calls come from the whole dose curve; as a rule, active = well fitted curve in the direction sought with a large enough effect; inconclusive = small, poorly fitted or top-dose-only effect, or another doubt; inactive = no such curve, though single readings can be large; an effect the other way counts as inactive or inconclusive.

COc1ccc(C(=O)c2coc(-c3ccccc3C(=O)O)c2C(=O)O)cc1	none
CN(CC(=O)NCc1ccco1)S(=O)(=O)c1ccc2c(c1)n(C)c(=O)c(=O)n2C	Sm TGR block 40µM
N#CCC(C(=O)c1cccnc1)c1ccccc1 (configuration not stated)	none (no result: Pf growth 48h, Sm TGR block, SARS PLpro yeast, Pf growth 96h, HCV inh)
COc1ccc(-n2nc(C(=O)NCC(=O)NCc3ccccc3OC)c3ccccc3c2=O)c(OC)c1	Pf growth 48h inconclusive, Pf growth 96h inconclusive
CN(Cc1ccccc1)CC(O)COc1ccc(CNCCc2ccncc2)cc1 (configuration not stated)	Pf growth 48h 5.22µM, HCV inh 12.6µM
Cc1ccc(C)c(N2CCN(C(=O)c3ccc4nsnc4c3)CC2)c1	Pf growth 48h inconclusive, HCV inh inconclusive
CCn1c2ccc(Cl)cc2c2nc3ccccc3nc21	Sm TGR block 28.2µM, HCV inh inconclusive
CC(C)(C)OC(=O)N1CCC(C(=O)Nc2cccc(C(=O)NCCCc3ccccc3)c2)CC1	HCV inh 3.98µM (no result: Pf growth 48h, Sm TGR block, SARS PLpro yeast, Pf growth 96h)
COc1cccc(NC(=O)C2CCN(C(=O)[C@@H]3Cc4ccccc4CN3C(=O)OC(C)(C)C)CC2)c1	Pf growth 48h 10.4µM, Pf growth 96h inconclusive
COc1ccc(C2SCC(=O)Nc3c2c(=O)[nH]n3C2CCCCCC2)cc1 (configuration not stated)	Sm TGR block 39.8µM
O=C(NCCC1=CCCCC1)c1coc(=O)c(Br)c1	HCMV inh -103, HCV inh inconclusive
COc1ccc(-n2nc(C(=O)NCC(=O)N3CCCC3)c3ccccc3c2=O)cc1	Pf growth 96h inconclusive
COc1ccc(-n2c(CNc3ccc(C)cc3)nnc2SCC(=O)Nc2nc(-c3ccccc3)cs2)cc1	none
Cc1ccc(-c2cc(C(=O)NN3CCOCC3)c3cc(Br)ccc3n2)o1	HCMV inh inconclusive, Sm TGR block 10µM, Pf growth 96h 5.2µM
COC(=O)C1=C(c2ccc(F)cc2OCc2ccccc2)C[C@@H]2CC[C@H]1N2C(=O)NCc1ccc([N+](=O)[O-])cc1	Pf growth 48h 12µM, Pf growth 96h inconclusive, HCV inh inconclusive
CC(C)=CCN1CCN(CCC2=C(C)CCCC2(C)C)CC1CCO (configuration not stated)	Pf growth 48h 13.1µM, HCMV inh -66.3, HCV inh inconclusive
COc1ccc(-n2nc(C(=O)NCC(=O)N3CC(C)CC(C)C3)c3ccccc3c2=O)c(OC)c1 (configuration not stated)	Pf growth 48h 2.1µM
Cc1ccccc1CSCC(=O)c1c(N)n(CC(C)C)c(=O)n(C)c1=O	none (no result: Pf growth 96h)
CCCS(=O)(=O)NC(=O)C1(C)CCN(C(=O)c2ccc(OC)cc2OC)C1 (configuration not stated)	none (no result: Pf growth 48h, Sm TGR block, SARS PLpro yeast, Pf growth 96h, HCV inh)
O=c1c(S(=O)(=O)c2cccc(Cl)c2)cn(Cc2ccccc2)c2cc(N3CCCCC3)c(F)cc12	HCMV inh -65.2 (no result: Pf growth 48h, SARS PLpro yeast, Pf growth 96h, HCV inh)
O=C(Nc1ccc([N+](=O)[O-])cc1Cl)c1cc(Cl)ccc1O	Pf growth 48h inconclusive, HCMV inh -98, Pf growth 96h inconclusive, HCV inh 1.3µM (no result: SARS PLpro yeast)
O=C(c1cc(C2CC2)nn1-c1ccccc1)N1CCN(c2ccccc2O)CC1	none (no result: Pf growth 48h, Sm TGR block, Pf growth 96h)
CCOc1cc2c(cc1OCC)-n1cccc1C(c1ccc(F)c(OC)c1)NC2 (configuration not stated)	Pf growth 48h 10.4µM
CC(C)c1ccc2nc(SCC(=O)NCC3CCCO3)c(C#N)cc2c1 (configuration not stated)	HCV inh inconclusive
Cc1cc(=O)n2[nH]c(-c3ccccc3Cl)cc2n1	Sm TGR block inconclusive, Pf growth 96h 7.4µM, HCV inh inconclusive
CCn1c(SCC(=O)N/N=C/c2ccc(C)o2)nnc1-c1ccc(C)cc1	none
Cc1sc(NC(=O)c2ccco2)c(C(c2ccncc2)N2CCOCC2)c1C (configuration not stated)	Pf growth 48h 10µM, Pf growth 96h inconclusive
CNc1c2cccc(C)c2nc2c(C(=O)NCCN(C)C)cccc12	HCMV inh -100, HCV inh 1.4µM (no result: Pf growth 48h, Sm TGR block, SARS PLpro yeast, Pf growth 96h)
CCc1ccc(CNCc2ccc(OCC(O)CN(C)Cc3ccccc3)cc2)nc1 (configuration not stated)	Pf growth 48h inconclusive, Pf growth 96h inconclusive, HCV inh 11.2µM
CCOc1cc2c(cc1OC)C(c1cccc([N+](=O)[O-])c1)NCC2 (configuration not stated)	none
COCOCCn1cc(CN2CCS(=O)(=O)N(Cc3ccc(-c4ccc(F)nc4)cc3)C(CC(C)C)C2=O)nn1 (configuration not stated)	none (no result: Pf growth 48h, Sm TGR block, SARS PLpro yeast, Pf growth 96h, HCV inh)
CCc1nc2c(OCCn3cccc3)cccn2c1N(C)C(=O)C1CC1	none (no result: Pf growth 48h, Sm TGR block, SARS PLpro yeast, Pf growth 96h, HCV inh)
Cc1n[nH]c(=O)c2c(NC(=O)CSc3nc4ccccc4c(=O)n3C(C)C)oc(C)c12	HCV inh inconclusive
CC(C)CCN1CCN(Cc2ccoc2)CC1CCO (configuration not stated)	none
Cc1sc(NC(=O)c2ccco2)c(CN2CCCCC2)c1C	Pf growth 48h inconclusive, SARS PLpro yeast inconclusive, Pf growth 96h inconclusive
CCc1cc(C(c2ccccn2)N2CCN(C)CC2)c(NC(=O)c2ccccc2)s1 (configuration not stated)	Pf growth 48h inconclusive, Sm TGR block 11µM, SARS PLpro yeast inconclusive, Pf growth 96h inconclusive, HCV inh inconclusive
COC(=O)C1=C(c2ccccc2OCc2ccccc2)C[C@@H]2CC[C@H]1N2C(=O)NCc1ccc(C(C)(C)C)cc1	Pf growth 48h 6.6µM, Pf growth 96h inconclusive, HCV inh inconclusive
CN(CC(=O)NCCC1=CCCCC1)S(=O)(=O)c1ccc2c(c1)c(=O)n(C)c(=O)n2C	none (no result: Pf growth 48h)
CCN(CC)C(=O)c1cnn(-c2ccccc2)c1NC(=O)c1ccccc1F	Pf growth 96h 0.93µM
Cc1cnc(CN(C)C(=O)CC2C(=O)NCCN2CCCc2ccccc2)[nH]1 (configuration not stated)	SARS PLpro yeast inconclusive
COc1ccc(OC)c(NC(=S)N2CCN(C(=O)C3CCCO3)CC2)c1 (configuration not stated)	none
Cc1ccc(-c2nn(-c3ccccc3)cc2/C=N/NC(=O)c2ccncc2)o1	HCMV inh inconclusive
CC(=O)OCC(=O)C1(O)CCC2C3CC(C)C4=CC(=O)C=CC4(C)C3C(O)CC21C (configuration not stated)	none (no result: Pf growth 48h, Sm TGR block, SARS PLpro yeast, Pf growth 96h, HCV inh)
CC(C)CCN1CCN(CC(c2ccccc2)c2ccccc2)CC1CCO (configuration not stated)	Pf growth 48h 3.7µM, Pf growth 96h inconclusive, HCV inh inconclusive
CN(C)S(=O)(=O)c1ccc2c(c1)N(CC(=O)Nc1ccc(F)cc1)C(=O)CS2	none (no result: Pf growth 48h, SARS PLpro yeast, Pf growth 96h, HCV inh)
COc1ccc(NCc2nnc(SCc3ccc(Cl)cc3)n2-c2ccccc2)cc1	HCV inh 8.91µM
O=C(C1CCCN(S(=O)(=O)c2cccc3nonc23)C1)N1CCN(c2cccc(Cl)c2)CC1 (configuration not stated)	HCMV inh -64.9!, Pf growth 96h 7.38µM, HCV inh 7.94µM (no result: Pf growth 48h)
COCCn1ccc2c(OCC(=O)Nc3ccccc3F)cccc2c1=O	none (no result: Pf growth 48h, SARS PLpro yeast, Pf growth 96h, HCV inh)
O=C(NC(=S)NCCC1=CCCCC1)c1cncc(Br)c1	SARS PLpro yeast 13µM
O=C(COC(=O)/C=C/c1ccccc1Cl)NC1CCCCCC1	none
CCOC(=O)C1=C(C)NC2=C(C(=O)CC(C)(C)C2)C1c1ccc(N(C)C)cc1 (configuration not stated)	Pf growth 48h 11.7µM, Pf growth 96h inconclusive, HCV inh inconclusive (no result: HCMV inh)
COC(=O)C1=C(c2cccc(OC)c2OC)C[C@@H]2CC[C@H]1N2C(=O)NCc1ccccc1	none (no result: Pf growth 48h, Sm TGR block, SARS PLpro yeast, Pf growth 96h)
CCOc1ccc(C(c2c(NC(=O)c3ccccc3)sc(C)c2C)N2CCN(C)CC2)cc1 (configuration not stated)	Pf growth 48h inconclusive, Pf growth 96h 12µM
Cc1ccc(-c2cc(C(=O)O)c3cc(Br)ccc3n2)s1	Sm TGR block inconclusive, Pf growth 96h inconclusive
O=S(=O)(c1cccc2nonc12)N1CCN(c2ccccc2F)CC1	none
CSc1ccc(-c2cc(=O)c3ccccc3o2)cc1	HCMV inh -72.3, Pf growth 96h inconclusive, HCV inh inconclusive
